High-throughput results (PubChem BioAssay)
Tg IFNy HTS: T. gondii growth inhibition with IFN-gamma, primary screen, cell-based; activity change, negative = inhibition, % (no concentration beside the values); 3.8% of 69,000 active; AID 1259416, 2018; Toxoplasma gondii growth in IFN-gamma-treated host cells; active compounds read low; in the data active = activity change below about -70%, passing the limit was not always enough;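 note: host cells are HeLa cells infected with Toxoplasma gondii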
Of the large screens only hits and unclear results are named; the others gave an inactive call; ! = a repeat was not active. The full list was thinned out, with hits kept by preference.

FC(F)(F)CCc1ccnc(NCc2cccnc2)n1	none
Cc1cccc(-c2nc(Cn3nnc(C(=O)NCc4ccc(C(C)C)cc4)c3C)c(C)o2)c1	Tg IFNy HTS -89
CCOc1cccc(C2c3[nH]c4ccccc4c3CCN2C(=O)c2cccc(F)c2)c1 (stereo not drawn)	Tg IFNy HTS -123
COc1ccc(-c2nc(N3CCN(c4cccc(C(F)(F)F)c4)CC3)c3ccccc3n2)cc1	none
Cc1cccc(Nc2nc3ccccc3c3nnc(C)n23)c1	none
Cc1ccc(C2=NC3(CCN(CC(=O)Nc4ccc(F)c(Cl)c4)CC3)NC2=O)cc1C	none
CN1C2(CCN(Cc3nccs3)C2)c2ccccc2S1(=O)=O (stereo not drawn)	none
CNCCCN1c2ccccc2CCc2ccccc21	Tg IFNy HTS -83!
Cc1cc(-c2cnc(SCC(=O)c3ccc(F)cc3F)nc2-c2ccco2)on1	none
CC(C)COc1ccc(-c2noc(-c3c(O)c4ccc(F)cc4n(C)c3=O)n2)cc1	none
CCCCN(C)Cc1ccc(C(=O)Nc2c(C)noc2C)cc1	none
CC(C)NC(=O)Nc1ccc2c(c1)C(=O)N([C@@H](C)CO)C[C@@H](C)[C@H](CN(C)C(=O)C1CCCCC1)OCCCC[C@H](C)O2	none
Cc1ccc2c(c1C)-n1cccc1C1(CCN(C(=O)c3ccccc3)CC1)N2	none
COc1ccc(-c2nc3c(s2)CN(S(=O)(=O)c2cccs2)CC3)cc1	Tg IFNy HTS -94
COCCCn1ccnc1-c1nccn1C	none
Cc1ccccc1CN1CC[C@H]2[C@@H](CO[C@@H]2CC(=O)N2CCCO2)C1	none
O=C(Cn1ncc2c(N3CCN(c4ccccn4)CC3)ncnc21)NCc1cccnc1	none
CC(C)CN1C[C@H]2[C@H](C(=O)N(C)C)CCS(=O)(=O)[C@H]2C1	none
COCCN1CCN(C(=O)[C@H]2CCCO2)Cc2ccc(C)nc21	none
CCOc1cc(C(=O)N2CCc3c([nH]c4ccccc34)C2c2cccnc2)cc(OCC)c1OCC (stereo not drawn)	none
Cc1ccc(NC(=O)c2ccc3c(c2)c(C)cn3C)c(-c2cc(C)[nH]n2)c1	none
CC(Sc1nc2c(c(=O)[nH]1)CCCC2)C(=O)Nc1cccc2ccccc12 (stereo not drawn)	none
NS(=O)(=O)c1ccc(NC(=O)Nc2ccc(F)cc2)cc1	none
Clc1ccc(SCc2ccsc2-c2ncns2)cc1	Tg IFNy HTS -77
CO[C@@H]1CN(C)C(=O)c2cc(NC(=O)c3nc4ccccc4s3)ccc2OC[C@@H](C)NC[C@H]1C	none
O=C(Nc1cc(F)ccc1F)c1c(O)c2ccccc2n(-c2ccccc2)c1=O	none
Cc1c(-c2ccnc(N)n2)nnn1-c1ccc(Cl)cc1Cl	Tg IFNy HTS -109
COCCN1[C@@H]2CCN(C(=O)CC3CC3)CC[C@@H]2Oc2ccccc2S1(=O)=O	none
COc1ccc(NC(=O)N2CCOCC2)cc1	none
O=C(O)CCn1ncc2c(=O)[nH]cnc21	none
CCC(CO)N(Cc1ccccn1)C(=O)c1ccc(=O)[nH]c1 (stereo not drawn)	none
O=C(CC1Nc2c3ccccc3nc(=S)n2C1=O)NCc1ccc(F)cc1 (stereo not drawn)	none
CC1NC(=O)COC12CCN(C(=O)c1cccnc1)CC2 (stereo not drawn)	none
Cc1ccc2ccc3ccc(C)nc3c2n1	Tg IFNy HTS -76
Cc1noc(C)c1Cc1ccc(C(=O)N2CCCC(c3nc4ccccc4cc3N)C2)s1 (stereo not drawn)	none
CC(=O)N1CCC2C(C[C@@H](CN(C)C)N2c2nccs2)C1 (stereo partly drawn)	none
CN(C)Cc1c(C(=O)NCCOc2ccc(C(=O)NO)cc2)oc2ccccc12	Tg IFNy HTS -74
Cc1oc2ncn3nc(C(C)NC(=O)CCc4ccccc4)nc3c2c1C (stereo not drawn)	none
Cc1cc(C)c2c(c1)CC(C)(C)c1[nH]c(-c3ccc(Cl)cc3Cl)nc1-2	Tg IFNy HTS -71.2
CCc1cnc(C)nc1-c1ccc(-c2ccn[nH]2)cc1	none
O=C(Cn1ncc2c(N3CCN(c4ccccn4)CC3)ncnc21)NCc1ccc(F)cc1	Tg IFNy HTS -100
CN(C)c1cc(OC2CCN(C(=O)c3cccc4[nH]ccc34)C2)ncn1 (stereo not drawn)	none
Cc1[nH]cnc1-c1nccn1CCN1CCCC1=O	none
CN(NC1CC(=O)N(c2cccc(Cl)c2)C1=O)c1ccccc1 (stereo not drawn)	none
CC[C@@]1(C2O[C@@H](C3O[C@@](O)(CO)[C@H](C)C[C@@H]3C)C[C@@H]2C)CC[C@H]([C@]2(C)CC[C@]3(C[C@H](O)[C@@H](C)[C@@H]([C@@H](C)[C@@H](OC)[C@H](C)C(=O)O)O3)O2)O1 (stereo partly drawn)	Tg IFNy HTS -80
Cn1c2c(c(=O)n1C)CN(S(=O)(=O)c1ccc(F)cc1)CCC2	none
COCC(=O)N1C[C@@H](C(=O)N2CCCO2)C[C@@H]2OCC[C@@H]21	none
CCCC(C(=O)N1CCN(c2nc(C)cnc2C)CC1)n1cccc1 (stereo not drawn)	none
COc1ccc2c3c([nH]c2c1)[C@@H](CO)N(S(C)(=O)=O)CC31CN(CC2CCOCC2)C1	none
CO[C@H]1CN(C)C(=O)c2cc(NC(=O)c3nc4ccccc4s3)ccc2OC[C@@H](C)NC[C@@H]1C	none
Cc1cccc(CN2CCN(Cc3ccc4cccc(F)c4n3)CC2)c1	none
COc1cccc(-c2nc3c(s2)CN(S(=O)(=O)c2cccc(Cl)c2)CC3)c1	none
CCCOc1ccc(CNC(=O)c2nnn(Cc3nc(-c4ccc(C)cc4)oc3C)c2C)cc1	none
O=C(Cn1ncc2c(N3CCN(c4ccccc4)CC3)ncnc21)N1CCN(c2ccccc2)CC1	none
Cc1ccc(Nc2nc(Nc3ccc(C)cc3)nc(Sc3nncn3C)n2)cc1	Tg IFNy HTS -75
CCCCN1CCCC(Cn2cc(C3CCCC3)nn2)C1 (stereo not drawn)	none
CCN(CC)S(=O)(=O)c1ccc2oc3ccc(S(=O)(=O)N(CC)CC)cc3c2c1	none
CC1=C(C(=O)NCCCN(C)C2CCCCC2)C2(CCN(S(C)(=O)=O)CC2)OC1=O	none
COc1ccc(CN2CCOC3(COCCN(C(C)=O)C3)C2)cc1 (stereo not drawn)	none
CN(Cc1cc(-c2ccncc2)no1)Cc1ccc(C2CCCCO2)s1 (stereo not drawn)	none
c1cc(CNc2ccc(N3CCCC3)cc2)ccn1	none
Cc1cccc(C(=O)N2CCCC3(CC(c4cnn(C)c4)CO3)C2)c1 (stereo not drawn)	none
Cc1ccc2c(C)c(C(=O)N3CCCC4(CC3)CNC(=O)O4)oc2c1 (stereo not drawn)	none
Cc1ccc(NC(=O)C(c2ccccc2)c2ccccc2)cc1C	none
Cc1nnc(SCC(=O)Nc2cc(C(F)(F)F)ccc2N2CCOCC2)s1	none
Cc1cccnc1Nc1ccc(C2CCN(C(=O)CCn3ncc4c3CCCC4)CC2)nc1	none
CNC(=O)c1cc2c(nc1NCC(C)C)CCN(Cc1c(C)noc1C)CC2	none
O=C(COc1ccc(-c2cnc3ccccc3n2)cc1)c1cccs1	Tg IFNy HTS -85
O=C(c1cn(-c2ccccc2)nn1)N1CCC(C(O)c2ccccn2)CC1 (stereo not drawn)	none
COc1ccc(S(=O)(=O)N(C)C[C@@H]2OCCCC[C@@H](C)Oc3ccc(NC(=O)Cc4ccccc4)cc3C(=O)N([C@H](C)CO)C[C@@H]2C)cc1	none
Cc1oc(C2CCN(C(=O)Nc3ccc4c(c3)OCCO4)CC2)nc1C(=O)N(C)C	none
O=C(C1CCC1)N1CC[C@H]2CN(Cc3ccccc3)S(=O)(=O)[C@@H]2CC1	none
Cc1c(C(=O)N2CCC(C)CC2)oc2ccc3c(c12)C(=O)CC1(CCCCCC1)O3	Tg IFNy HTS -110
